Screening results as filed in PubChem BioAssay.
GLP-1R inv ag: GLP-1 receptor (human) inverse agonism; P43220; HEK293 GLP-1R CRE-luciferase, luminescence, 24 h; GLP-1R form is constitutively active; Potency, µM (highest dose often 38.3 µM), for inactives: at the highest dose activity change, negative = inhibition, most hits filed as inhibitors; actives 1.6% (n = 410,000); AID 624417; further: on the % scale 0 is the no-effect control and ±100 the full control effect; nearly all actives have a fitted effect of over 55% in size
Target sequence (P43220 whole entry, looked up): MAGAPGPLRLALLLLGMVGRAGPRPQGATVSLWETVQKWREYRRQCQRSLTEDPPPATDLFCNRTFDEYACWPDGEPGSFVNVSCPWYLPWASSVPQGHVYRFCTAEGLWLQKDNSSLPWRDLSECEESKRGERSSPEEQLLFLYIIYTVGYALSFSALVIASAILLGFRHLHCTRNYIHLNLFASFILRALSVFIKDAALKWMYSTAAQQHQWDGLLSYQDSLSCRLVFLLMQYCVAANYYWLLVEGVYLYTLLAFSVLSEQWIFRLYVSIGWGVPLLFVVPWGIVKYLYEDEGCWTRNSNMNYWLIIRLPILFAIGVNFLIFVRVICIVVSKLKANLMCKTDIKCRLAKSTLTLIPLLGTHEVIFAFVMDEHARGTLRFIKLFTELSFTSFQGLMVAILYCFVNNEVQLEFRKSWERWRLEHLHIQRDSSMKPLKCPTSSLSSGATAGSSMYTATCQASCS
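Luminescence readout: a drop in cAMP-driven luciferase signal flags inverse agonism at a constitutively active GLP-1R stably expressed in HEK293. Compound exposure lasted 24 hr at 37 deg C, 5% CO2.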
HEK293 tox: cytotoxic in the GLP-1 receptor inverse agonist counter-screen. HEK293 cAMP-luciferase reporter cells, luminescence, 24 h. AID 624418. actives 0.13% (n = 410,000). Potency, µM (top dose mostly 38.3 µM), without a hit: at the highest dose activity change, negative = inhibition, hits mostly inhibitors;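 further: loss of luciferase light is scored as toxicity; on the % scale 0 is the no-effect control and ±100 the full control effect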
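Luminescence readout: signal drop marks cytotoxicity. Plated cells grew 12 h at 37 °C, 5% CO2, received 23 nL compound for 24 h, then got luciferase reagent, read after 12 min at RT.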
GLP-1R agonist: GLP-1 receptor (human) agonism | P43220 | HEK293 GLP-1R CRE-luciferase, luminescence, 4-6 h; cells express a hypersensitive GLP-1R form | Potency, µM (top dose mostly 45.6 µM), without a hit: top-dose activation, usual class: activators | actives 0.007% (n = 380,000); further: % of control where 0% means no effect
Active calls of the source: *; [ ] = another dose, or the depositor's remark. Only some compounds are listed: those with a hit (about 1.7% of all), similar ones and a draw of the others. The call rests on the fitted dose curve; in most records, active means well fitted curve in the direction sought with a large enough effect; inconclusive means small, poorly fitted or top-dose-only effect, or another doubt; inactive means no such curve, though single readings can be large; an effect the other way counts as inactive or inconclusive. Potency means the concentration at half of the fitted maximal effect.

Results for Cc1cc(C)c(NC(=O)C(C)n2c(=O)cc(-c3ccccc3)c3c(C)nn(C)c32)c(C)c1 (stereo not given) ?
GLP-1R inv ag: 16%; HEK293 tox: 3%

Results for COc1cccc(OC)c1OCCCCN1CCC(Cc2ccccc2)CC1 ?
GLP-1R inv ag: inconclusive; HEK293 tox: -8%; GLP-1R agonist: -1%

What do the screens show for `Cc1ccc(-n2nc(C)c3c(C)c(CCC(=O)NCc4ccc(Cl)cc4)c(C)nc32)cc1`?
GLP-1R inv ag: -2%; HEK293 tox: 2%

Results for O=C(NNc1ccc([N+](=O)[O-])cc1[N+](=O)[O-])c1ccco1 ?
GLP-1R inv ag: -18%; HEK293 tox: 10µM*; GLP-1R agonist: -2%

What do the screens show for `CCOc1cccc2sc(N(CCCN(C)C)C(=O)c3ccc(S(=O)(=O)N(CC)Cc4ccccc4)cc3)nc12`?
GLP-1R inv ag: 4µM*; HEK293 tox: inconclusive; GLP-1R agonist: -2%

Results for COc1ccc(CSc2nnc(Cc3sc(-c4ccccc4)nc3-c3ccccc3)o2)cc1 ?
GLP-1R inv ag: 10µM*; HEK293 tox: -4%; GLP-1R agonist: 1%

Results for COc1ccccc1CCNC(=O)c1cccc(NC(=O)CC2SC(N3CCCCC3)=NC2=O)c1 (stereo not given) ?
GLP-1R inv ag: 5%; HEK293 tox: -25%; GLP-1R agonist: 0%

Results for O=C(N/N=C\c1c(O)ccc2ccccc12)c1ccc(O)cc1 ?
GLP-1R inv ag: inconclusive; HEK293 tox: inconclusive; GLP-1R agonist: -4%

Results for COc1ccc(C)cc1N(C(=O)c1cccc(F)c1)c1nc2ccccc2s1 ?
GLP-1R inv ag: inconclusive; HEK293 tox: 3%; GLP-1R agonist: -11%

Results for O=C(CN1C(=O)C2(SCC(=O)N2c2ccccc2)c2ccccc21)NCc1ccccc1Cl (stereo not given) ?
GLP-1R inv ag: -9%; HEK293 tox: -12%; GLP-1R agonist: -4%

How did CC[C@H](C)[C@@H](CN[C@H](CCCCNC)CNC)NCC1CCCC1 do in these assays?
GLP-1R inv ag: -5%; HEK293 tox: 17%; GLP-1R agonist: 0%

What do the screens show for `O=C1C2CC=CCC2C(=O)N1c1nccs1` (stereo not given)?
GLP-1R inv ag: 18%; HEK293 tox: 1%; GLP-1R agonist: 0%

What do the screens show for `COc1ccc(NC(=O)Cc2ccccc2)cn1`?
GLP-1R inv ag: 6%; HEK293 tox: 22%; GLP-1R agonist: 8%

Results for CCOC(=O)c1sc(NC(=O)Nc2ccccc2Cl)cc1C ?
GLP-1R inv ag: 7.9µM*; HEK293 tox: inconclusive; GLP-1R agonist: -15%

How did CN1CCCN(C(=O)c2cc(-c3cccc4ccccc34)nc3ccccc23)CC1 do in these assays?
GLP-1R inv ag: 7.9µM*; HEK293 tox: -17%; GLP-1R agonist: 16%

Results for O=C1NC[C@H](CCCCN2C[C@H](Cc3ccc(O)cc3)N(CC3CCCCC3)C(=O)C2=O)N(Cc2ccccc2)C1=O ?
GLP-1R inv ag: 19%; HEK293 tox: -3%; GLP-1R agonist: -2%

Results for CCS(=O)(=O)c1ccc(O)c(NC(=O)c2cc(-c3ccccn3)nc3ccccc23)c1 ?
GLP-1R inv ag: 10%; HEK293 tox: 8%; GLP-1R agonist: -3%

How did Cc1cccc(C)c1N1C(=O)c2ccccc2NC(=O)C1C(=O)NCCc1ccccc1F (stereo not given) do in these assays?
GLP-1R inv ag: 25%; HEK293 tox: -7%

What do the screens show for `CC(C)(C)c1cc(NC(=O)C2(C)CCN2C(=O)c2ccccc2CCc2ccccc2)no1` (stereo not given)?
GLP-1R inv ag: 8.9µM*; HEK293 tox: 5%; GLP-1R agonist: 0%

What do the screens show for `CCOc1cc(C(=O)Nc2ccc(-c3nc4cc(Cl)ccc4o3)cc2)cc(OCC)c1OCC`?
GLP-1R inv ag: -24%; HEK293 tox: -3%

Results for Clc1ccc(CN2C3=NCCCN3c3ccccc32)c(Cl)c1 ?
GLP-1R inv ag: 8.9µM*; HEK293 tox: -29%; GLP-1R agonist: 3%

How did CCOC(=O)[C@]12CCC=C1N(Cc1ccco1)C(=O)[C@H](CC(=O)N1CCN(C(=O)c3ccco3)CC1)C2 do in these assays?
GLP-1R inv ag: 17%; HEK293 tox: 0%; GLP-1R agonist: 1%

What do the screens show for `CCC(=O)Nc1cccc(-c2ccc(N3CCC(C)CC3)nn2)c1`?
GLP-1R inv ag: -13%; HEK293 tox: -6%; GLP-1R agonist: -6%

How did CCC(C)NC(=O)CCCN1C(=O)CCn2nc(-c3cccn3C)cc21 (stereo not given) do in these assays?
GLP-1R inv ag: 15%; HEK293 tox: 4%

Results for O=C(CSc1nnc(Cc2cccs2)n1Cc1ccco1)Nc1ccc(Cl)cc1Cl ?
GLP-1R inv ag: inconclusive; HEK293 tox: -21%; GLP-1R agonist: 1%

What do the screens show for `O=C(c1cc(Cl)cc(Cl)c1)N1CCC(=O)N([C@H](COCc2ccccc2)Cc2ccccc2)CC1`?
GLP-1R inv ag: inconclusive; HEK293 tox: -12%; GLP-1R agonist: -1%

What do the screens show for `Fc1ccc(NC(=S)NC2CCN(Cc3ccccc3)CC2)cc1`?
GLP-1R inv ag: inconclusive; HEK293 tox: -49%; GLP-1R agonist: 2%

How did CCOC(=O)C(C)N1C(=O)S/C(=C/c2cc(C)n(-c3ccccn3)c2C)C1=O (stereo not given) do in these assays?
GLP-1R inv ag: 10µM*; HEK293 tox: -34%; GLP-1R agonist: 0%

Results for CCn1nnc(NC(=O)c2ccco2)n1 ?
GLP-1R inv ag: 22%; HEK293 tox: 3%; GLP-1R agonist: -1%

How did Cc1cc2[nH]c(=O)c(=O)[nH]c2cc1S(=O)(=O)Nc1cccc(C(F)(F)F)c1 do in these assays?
GLP-1R inv ag: -10%; HEK293 tox: 4%

What do the screens show for `COc1cccc(CN(Cc2ccco2)C(c2ccc(F)cc2)c2nnnn2C(C)(C)C)c1` (stereo not given)?
GLP-1R inv ag: 10µM*; HEK293 tox: 3%; GLP-1R agonist: -28%

Results for Cc1ccc(-c2nc(NCCN3CCOCC3)c3ccccc3n2)cc1 ?
GLP-1R inv ag: 0%; HEK293 tox: -8%; GLP-1R agonist: 9%

How did CCOC(=O)c1cc(-c2ccccc2)n(-c2cccc(C(=O)Nc3cccc(C(C)=O)c3)c2)c1C do in these assays?
GLP-1R inv ag: 5.6µM*; HEK293 tox: -26%

What do the screens show for `Cn1c(=O)c(=O)n(C)c2cc(S(=O)(=O)N3CCC(Cc4ccccc4)CC3)ccc21`?
GLP-1R inv ag: -1%; HEK293 tox: -9%; GLP-1R agonist: -2%

What do the screens show for `O=C(OCC(=O)N1CCCCCC1)c1ccc(F)cc1F`?
GLP-1R inv ag: 31%; HEK293 tox: 0%; GLP-1R agonist: 2%

What do the screens show for `Cc1ncsc1C(=O)N1N=C2/C(=C/c3ccccc3)CCCC2C1c1ccccc1` (stereo not given)?
GLP-1R inv ag: 4µM*; HEK293 tox: -13%; GLP-1R agonist: -2%

What do the screens show for `C=C(C)c1cccc(C(C)(C)NC(=O)Nc2nnc(C(C)C)s2)c1`?
GLP-1R inv ag: 10µM*; HEK293 tox: 8%; GLP-1R agonist: 9%

How did COc1ccc(CCNC(=O)c2c(C)nn(CC(C)C)c2Cl)cc1 do in these assays?
GLP-1R inv ag: -27%; HEK293 tox: -7%; GLP-1R agonist: inconclusive

How did C=CC[C@H](CC(=O)NCCO)C(=O)N[C@@H](COC(=O)[C@@H](CC=C)Cc1ccc(F)cc1)Cc1ccccc1 do in these assays?
GLP-1R inv ag: -4%; HEK293 tox: 4%; GLP-1R agonist: -1%

What do the screens show for `C=CCc1cc(Cl)ccc1OCCNCCCOC`?
GLP-1R inv ag: 4.5µM*; HEK293 tox: inconclusive; GLP-1R agonist: -1%

What do the screens show for `CC(C)c1cc(-c2cc(C(=O)NCc3ccccc3)on2)nc(NCC2CC2)n1`?
GLP-1R inv ag: 13µM*; HEK293 tox: 0%; GLP-1R agonist: -4%
